Test results from PubChem BioAssay AID588726 (The Scripps Research Institute Molecular Screening Center, 2011).
The whole screen tested about 360,000 compounds, of which about 8,200 (2.3%) were called active. No stated cut-off is given here; in the data, active means inhibition above about 27%; inactive means the rest. The entries come from a sample that favours actives as a whole.

Target: Fructose-bisphosphate aldolase (Mycobacterium tuberculosis (strain ATCC 25618 / H37Rv)) (UniProt P9WQA3)
Experiment: M. tuberculosis aldolase activity blockers – biochemical, fluorescence, strain H37Rv, primary screen (AID 588726);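 further: 0% = vehicle and 100% = reference inhibitor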
Conditions: purified M. tuberculosis FBA, fluorescence read-out, at 1 µM, hits give high values

Fructose-bisphosphate aldolase (Mycobacterium tuberculosis (strain ATCC 25618 / H37Rv)), sequence (P9WQA3 whole entry, looked up): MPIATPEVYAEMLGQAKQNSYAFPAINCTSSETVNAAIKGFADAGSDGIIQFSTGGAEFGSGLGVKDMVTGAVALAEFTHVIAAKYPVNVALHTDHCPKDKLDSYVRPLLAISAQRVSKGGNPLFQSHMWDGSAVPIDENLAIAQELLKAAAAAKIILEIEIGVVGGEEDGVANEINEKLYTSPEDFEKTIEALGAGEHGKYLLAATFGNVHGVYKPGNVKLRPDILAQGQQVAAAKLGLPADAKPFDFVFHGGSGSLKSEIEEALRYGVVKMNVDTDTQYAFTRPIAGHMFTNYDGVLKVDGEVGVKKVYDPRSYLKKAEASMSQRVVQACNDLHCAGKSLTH

Structure (SMILES)	inhibition
CCOC(=O)c1cc(=O)c2ccc(OCc3ccccc3)cc2o1	2.55% (inactive)
COc1ccc(-n2cc(CNC3CCOCC3)c(-c3cccc(F)c3)n2)cc1	50.5% (active)
COc1ccccc1CCNC(=O)C1CCN(C(=O)/C=C/c2ccccc2)CC1	81.2% (active)
C=CCOc1cccc(CNCc2cccnc2)c1	-1.51% (inactive)
O=C(CN1CCOc2ccccc21)N1CCC(Cc2ccccc2)CC1	6.13% (inactive)
CN(C(=O)COc1nnc(-c2cccs2)c(-c2cccs2)n1)c1ccccc1	3.91% (inactive)
CCc1ccc(Oc2coc3cc(O)ccc3c2=O)cc1	70.2% (active)
CCCc1cc(C(=O)N2CCCC(CO)(CCCc3ccccc3)C2)n(C)n1 (configuration not stated)	-1.51% (inactive)
Cc1ccc(N2C(=O)CC(N3CCSCC3)C2=O)c(C)c1 (configuration not stated)	3.11% (inactive)
CCCNC(=O)NC(=O)COC(=O)CC(NC(N)=O)c1ccc(Cl)cc1 (configuration not stated)	-6.17% (inactive)
NC(=O)COc1ccc2c3c(c(=O)oc2c1)CCCCC3	114% (active)
COc1ccc(CNC(=O)COc2ccccc2C(=O)c2cnn(-c3ccccc3)c2)cc1OC	6.29% (inactive)
O=C(COc1ccc([N+](=O)[O-])cc1Cl)Nc1ccc2[nH]c(=O)[nH]c2c1	-1.08% (inactive)
CN1C(=O)c2ccc(C(=O)Nc3ccc(Br)cn3)cc2C1=O	-2.34% (inactive)
Cn1c(C(=O)NCCN2CCc3ccccc3C2)cc2c(=O)[nH]c3ccccc3c21	5.1% (inactive)
CCOc1ccc(S(=O)(=O)NCCC(=O)NCC2CCCO2)cc1 (configuration not stated)	-1.07% (inactive)
COc1ccc(/C=C/C(=O)NC(=S)NN2CCCCC2c2cccnc2)cc1 (configuration not stated)	1.24% (inactive)
CC(C)N1CCC(NC(=O)Nc2ccccc2)CC1	0% (inactive)
CN(C)Cc1c(O)ccc2c(=O)c(-c3ccccc3Cl)coc12	96.3% (active)
COc1ccc(-c2cc(C(=O)n3cnc4ccccc43)c3ccccc3n2)cc1	113% (active)
COc1ccc(CCNC(=O)/C(C#N)=C2\N=C(NC(=O)c3cccs3)c3ccccc32)cc1	-0.53% (inactive)
O=C1CCc2cc(S(=O)(=O)Nc3ccc(C(F)(F)F)cc3)cc3c2N1CC3	6.49% (inactive)
COc1ccc(CNC(=O)C[C@H]2C[C@H](C(=O)N3CCOCC3)[C@@]3(C)c4[nH]c5cc(CCC(=O)N(C)C)ccc5c4CCN3C2=O)cc1OC	-3.63% (inactive)

Structure (SMILES)	inhibition
CCC(=O)Nc1cccc(C2=NOC3(C2)C[C@@H](C(N)=O)N(C(=O)c2cc([N+](=O)[O-])cc([N+](=O)[O-])c2C)C3)c1 (some centres not stated)	-2.54% (inactive)
COc1ccc(NC(=O)N2CCC3(CC2)OCCO3)c(OC)c1	-0.76% (inactive)
O=C1CC2(CCN(C(=O)COc3ccc(F)cc3)CC2)Oc2ccccc21	6.06% (inactive)
Cc1cccc(-c2cnc(C(O)c3cc(C)cc(C)c3)[nH]2)c1 (configuration not stated)	-2% (inactive)
CCc1cc(=O)oc2cc(OCC(=O)N3CCCc4ccccc43)ccc12	5.17% (inactive)
Cc1nonc1C1CCCN1C(=O)c1cc(COc2cccc(C(F)(F)F)c2)on1 (configuration not stated)	-1.66% (inactive)
CN1CCN(Cc2ccc(OC(F)(F)F)cc2)CC1	-3.02% (inactive)
CN(C(=O)COC(=O)c1cc(-c2ccco2)nc2ccccc12)C1CCS(=O)(=O)C1 (configuration not stated)	4.55% (inactive)
CCOC(=O)C1CCCN(C(=O)CSc2nnc3nc(C)cc(C)n23)C1 (configuration not stated)	7.69% (inactive)
COc1ccccc1CN1CC(C(=O)NCCc2cn[nH]c2)CCC1=O (configuration not stated)	3.36% (inactive)
Cn1c(CCNS(=O)(=O)c2ccc(F)cc2)nnc1SCc1cccnc1	-0.16% (inactive)
CCC(C)(C(=O)NC1CCCC1)N(C(=O)CNC(C)=O)c1ccc(C)cc1 (configuration not stated)	1.41% (inactive)
O=C(COc1ccc2oc3c(c2c1)CCCC3)Nc1ccccn1	1.77% (inactive)
CN=C1C=C/C(=N/N=c2\ccn(O)cc2C)C=C1C	-28.4% (inactive)
Cc1ccc2nnn(Cc3cccc(C(C)(C)C)c3O)c2c1	-1.49% (inactive)
COc1nc(N=C(N)N)nc2c(C)cccc12	32.9% (active)
COC(=O)Cc1nc2c(N)nc(N)nc2[nH]c1=O	159% (active)
O=[N+]([O-])c1ccc2c(c1)C(N1CCOCC1)/C(=C/C1(O)CCCCC1)O2 (configuration not stated)	-4.67% (inactive)
COc1ccc(NC(=O)C2Cc3c(-c4ccc(Cl)cc4)ccnc3O2)cc1 (configuration not stated)	-1.52% (inactive)
N#Cc1cccc(OC(=O)c2ccc3c(=O)n4c(nc3c2)CCC4)c1	1.39% (inactive)
O=C(NCCCN1CCOCC1)c1ccccc1NS(=O)(=O)c1ccc(F)cc1	2.85% (inactive)
C=CCn1c(CCNC(=O)c2cccs2)n[nH]c1=S	0.26% (inactive)
COc1cccc2cc(C(=O)N3CCN(C(=O)c4ccccc4)CC3)c(=O)oc12	-2.27% (inactive)

Structure (SMILES)	inhibition
Cc1cc(S(=O)(=O)c2cc3ccc(O)c(C)c3oc2=O)ccc1F	72.4% (active)
COc1ccc(-c2ccc3c(c2)[C@@H]2C[C@H](N(C)S(=O)(=O)c4ccccc4)[C@H]([C@H](C)O)C(=O)N2CC3)cc1	4.15% (inactive)
COc1cc(OC)c(S(=O)(=O)Nc2ccccc2C(=O)O)cc1S(=O)(=O)Nc1ccccc1C(=O)O	30.9% (active)
O=C(NCc1cccc(Cl)c1)C1CCN(c2nnc(N3CCCC3=O)s2)CC1	-1.53% (inactive)
Cc1ccc2nc(-c3ccccc3)c(CC3CCCCC3)n2c1	3.26% (inactive)
Cn1c(=O)c2c(nc(N3CCOCC3)n2CCNC2=NCCC2)n(C)c1=O	0.36% (inactive)
CC(CN1CCOCC1)OC(=O)c1ccc(C(C)(C)C)cc1 (configuration not stated)	-5.4% (inactive)
Brc1ccc(C2=CC(c3ccco3)n3ncnc3N2)cc1 (configuration not stated)	31.5% (active)
COc1ccc(C2c3c(C)nn(-c4ccccc4)c3NC(=O)N2c2ccccc2)cc1 (configuration not stated)	-0.42% (inactive)
Cc1cccc(N2CC(C(=O)Nc3ccccc3N3CCCC3)CC2=O)c1C (configuration not stated)	3.07% (inactive)
CCCCCC(=O)Nc1ccc(S(=O)(=O)Nc2ccc(Cl)nn2)cc1	-0.48% (inactive)
Cc1nc2ccc(S(=O)(=O)NCC(=O)O)cc2s1	0.49% (inactive)
CC(C)CN(C(=O)c1ccc2c(c1)OCO2)C1CCS(=O)(=O)C1 (configuration not stated)	-0.95% (inactive)
CCCc1cc(=O)[nH]c(SCc2cc(=O)oc3c(C)c(C)ccc23)n1	-1.06% (inactive)
COc1ccc(C(=O)OCC(=O)Nc2ccc3[nH]c(=O)[nH]c3c2)c(OC)c1OC	5.97% (inactive)
Cc1ccc(S(=O)(=O)N2CCC(C)CC2)cc1C(=O)NCc1ccccn1	2.4% (inactive)
O=C(O)CC(Cn1cnnn1)c1ccccc1 (configuration not stated)	3.12% (inactive)
Cc1nc2nc(SCC(=O)Nc3cccc(F)c3)[nH]c2cc1Br	-2.16% (inactive)
CCc1nnc(NC(=O)CSc2nc3ccccc3c(=O)n2CCCOC)s1	-4.95% (inactive)
CS(=O)(=O)N(CC(O)Cn1c2ccccc2c2ccccc21)c1cccc2ccccc12 (configuration not stated)	-2.35% (inactive)
Cc1ccccc1NC(=O)c1ccc(COc2ccc3c(C)cc(=O)oc3c2)cc1	11.9% (inactive)
CC(C)N(Cc1nnc(-c2ccccc2Br)o1)C(=O)c1cc(Cl)nc2ccccc12	2.07% (inactive)
CC1=CC=CC2=N/C(=N\S(=O)(=O)c3ccc(F)cc3F)c3ccccc3CN12	1.29% (inactive)

Structure (SMILES)	inhibition
Cc1c(CC(=O)NCC(=O)NCC(=O)O)c(=O)oc2cc3oc4c(c3cc12)CCCC4	16.6% (inactive)
Cc1ccccc1N1C(=O)C(Oc2ccc(Cl)cc2)C1CNCC1CCCO1 (configuration not stated)	-3.19% (inactive)
O=C(OCC(=O)N1CCc2ccccc21)c1ccc([N+](=O)[O-])cc1	-3.08% (inactive)
O=C1[C@@H](c2ccccc2)[C@@H](c2ccccc2)N1c1cccnc1	4.74% (inactive)
COc1ccccc1N1CCN(S(=O)(=O)CCNC(=O)c2ccc(OC(C)C)cc2)CC1	-0.15% (inactive)
CC(=O)c1c(OCC(=O)N(C)C2CCCCC2)ccc2c(C)cc(=O)oc12	9.58% (inactive)
COc1ccc(NC(=S)NCC2CCN(c3ccc(OC)cc3)C2)cc1 (configuration not stated)	-3.11% (inactive)
O=C(CNC(=O)c1ccccc1)NCC(=O)OCc1ccc(Cl)cc1	0.34% (inactive)
Cc1ccc(S(=O)(=O)N2CCN(C(=O)COC(=O)c3c(C)cc(C)cc3C)CC2)c(C)c1	-1.2% (inactive)
CCCCC(=O)Nc1ccc(C(=O)NCCCn2ccnc2)cc1	-1.64% (inactive)
CC(C)NC(=O)C(=O)NCCN1CCN(S(=O)(=O)c2ccc(Cl)cc2)CC1	2.59% (inactive)
CC(=O)Nc1ccc(S(=O)(=O)NCC(=O)OCc2cc(=O)oc3ccc4ccccc4c23)cc1	124% (active)
O=C(CCC1CCN(C(=O)c2cccc(Cl)c2F)CC1)Nc1ccccc1	-0.26% (inactive)
CC/C(=C\c1ccc(Cl)cc1)c1ccncc1	-2.63% (inactive)
C[C@@H]1CN([C@@H](C)CO)C(=O)c2c(c3ccccc3n2C)-c2ccccc2CO[C@H]1CN(C)C(=O)C1CC1	2.36% (inactive)
CCN1CCN(C(=O)Cn2nc(C)n3c(cc4c(OC)cccc43)c2=O)CC1	195% (active)
COc1cccc(N(C(=O)c2ccn[nH]2)C2(C(=O)Nc3c(C)cccc3C)CCCCC2)c1	-2.93% (inactive)
Cc1onc(-c2ccc(Cl)cc2)c1-c1ccnn1S(=O)(=O)c1ccc(Cl)cc1	-3.96% (inactive)
CN(C)CCCO/N=C(\c1ccccc1)c1ccncc1	-1.04% (inactive)
Cc1nc(NCCN)c(C#N)c2c1COC(C)(C)C2	27.9% (active)
COc1ccc(-c2csc3nc(-c4ccccc4F)oc(=O)c23)cc1OC	2.27% (inactive)
OC(c1nnc(-c2ccccc2)o1)c1cccs1 (configuration not stated)	-4.15% (inactive)
COc1ccc2nc(N3CCN(C(=O)c4ccc([N+](=O)[O-])o4)CC3)sc2c1	-2.42% (inactive)
